Measured values published in PubChem BioAssay AID1852 (Sanford-Burnham Center for Chemical Genomics, 2009).
Out of some 2,500 compounds screened, about 1,100 (44%) were called active.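 The calls were made as follows: active = inhibition above 50% at 4 µM in the single-point screen; inactive = inhibition of 50% or less.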 So high a share suggests a set chosen from earlier hits. Some of the results follow.

Test: TNF-a-driven NF-kB reporter inhibitors, primary screen, selectivity assay for NOD1/NOD2 signaling inhibitor project, cell-based, HEK293T NF-kB-Luc, luminescence (AID 1852)
Settings: TNF-a induced, 14 h, at 4 µM, stronger effect = higher value

Compound	inhibition
O=C(/C=C/c1ccc(Cl)cc1Cl)N1CCN(c2ccccc2[N+](=O)[O-])CC1	-38.9% (inactive)
Cc1nc2c(-c3ccc(Cl)cc3)cnn2c(N)c1-c1ccc(F)cc1	-246% (inactive)
O=c1c2c(nc3c(-c4cccc(Br)c4)c[nH]n13)CCCC2	83% (active)
Cc1ccc(NS(=O)(=O)c2cc([N+](=O)[O-])ccc2NNC(=S)Nc2cc(C)ccc2C)c(C)c1	77.3% (active)
COc1ccc(N2CCN(C(=O)CCC(=O)N3CCOc4ccc(C)cc43)CC2)cc1	40.5% (inactive)
COc1cc(/C=C2/CCC/C(=C\c3cc(O)c(OC)c(Cl)c3)C2=O)cc(Cl)c1O	108% (active)
O=C(Oc1c(-c2ccccc2)c(=O)n2c3c(cccc13)CC2)c1ccccc1	75.1% (active)
CN1/C(=C/c2cc[n+](C)c3ccccc23)C=Cc2ccccc21	47.9% (inactive)
C/C(=N\NC(=O)c1ccc(CN2CCc3ccccc3C2)cc1)c1ccccc1O	77.8% (active)
CCOc1ccc(/C=C2/Sc3ccc(C(=O)N4CCOCC4)cc3N(C)C2=O)cc1OC	54.9% (active)
CN(C)S(=O)(=O)c1ccc(C(=O)Nc2nc(-c3cc4ccccc4o3)cs2)cc1	36.3% (inactive)
O=S(=O)(Nc1nc(-c2sccc2Cl)cs1)c1cc(Cl)ccc1Cl	34.1% (inactive)
CC(=O)Oc1c(C)cc(Cl)cc1C(=O)Nc1ccc([N+](=O)[O-])cc1Cl	98.1% (active)
COc1ccc2nc(Nc3nc(C)c(C(C)=O)s3)sc2c1	-12.9% (inactive)
Cc1ccccc1NC(=O)C1CCN(c2cc(-c3ccccc3)nc3ncnn23)CC1	46% (inactive)
C=CC[n+]1c(-c2ccc(Cl)cc2Cl)csc1Nc1c(C)n(C)n(-c2ccccc2)c1=O	28.9% (inactive)
Cc1nc2ccc(NS(=O)(=O)c3c(C)c(C)cc(C)c3C)cc2s1	61.8% (active)
COc1ccc(-n2c(C)c(C(C)=O)c3cc(OC(C)=O)ccc32)cc1	94.8% (active)
CCc1nnc(NC(=O)c2ccc(Cl)c(S(=O)(=O)N3CCc4ccccc4C3)c2)s1	31.8% (inactive)
COc1cccc(/C=N/NC(=O)c2cc3c(OC)ccc(OC)c3[nH]2)c1O	48.6% (inactive)

Compound	inhibition
C/C(Cl)=C\Cn1c(O)c(N=NC(N)=S)c2ccccc21	35.2% (inactive)
CCCCCCCn1c2c(c(=N)c3c1CCC3)CCCC2	76.9% (active)
CN(C)c1ccc(C(=O)Nc2nnc(-c3ccc(Cl)cc3)o2)cc1	106% (active)
COC(=O)c1ccc2c(c1)C(C)(C)C(/C=C/c1ccc(O)cc1)=[N+]2C	60.8% (active)
CC1CC(C)CN(C(=O)/C=C/c2ccc([N+](=O)[O-])s2)C1 (stereo not drawn)	60.4% (active)
O=c1c2ccccc2nc(/C=C/c2ccc([N+](=O)[O-])o2)n1CCCO	98.8% (active)
Cc1cc(SCC(=O)OC/C(O)=C(\C#N)c2nc3ccccc3[nH]2)c(C)cc1Br	59.5% (active)
N=C1SCC(=O)N1c1ncc(Cc2cccc(Cl)c2)s1	101% (active)
COc1ccc(-c2cc(=O)oc3cc(O)ccc23)cc1	2.6% (inactive)
O=C(Nc1ccc(F)cc1)Nc1ccc(N2CCCC2)c(S(=O)(=O)Nc2ccccc2Cl)c1	35.1% (inactive)
CNC(=O)c1nnsc1S(=O)(=O)c1ccc(Cl)cc1	91.4% (active)
O=C(COc1ccc2ccccc2c1)Nc1ccc(Br)cc1C(=O)O	-2.8% (inactive)
Cc1ccccc1NC1=C/C(=N\S(=O)(=O)c2ccc(C(=O)O)cc2)c2ccccc2C1=O	104% (active)
O=c1c(C(c2ccccc2)c2c(O)sc3ccccc3c2=O)c(O)sc2ccccc12	77.7% (active)
O=C(c1ccc(S(=O)(=O)c2ccc(F)cc2)c([N+](=O)[O-])c1)N1CCCCCC1	27.8% (inactive)
COc1ccc2c(c1)c(C(C)=O)c(C)n2-c1ccc(C(C)=O)cc1	71.3% (active)
O=C(Nc1c(Cl)ccc2nsnc12)c1ccc([N+](=O)[O-])o1	16% (inactive)
CC(=O)c1ccc(NC(=O)C2CCCN(c3ncnc4c3nc3n4CCCCC3)C2)cc1 (stereo not drawn)	22.3% (inactive)
O=C(CCl)Nc1cc(S(=O)(=O)N2CCCCCC2)ccc1Cl	17.6% (inactive)
CCOc1ccc(-c2nnc(NC(=O)c3ccc(OCC(C)C)c(OC)c3)o2)cc1	105% (active)

Compound	inhibition
O=C(Cn1ncc(Cl)c(Cl)c1=O)N1CCc2ccccc21	73% (active)
O=S(=O)(/C(=C/c1ccc(C(F)(F)F)cc1)c1nc2ccccc2[nH]1)c1ccccc1	72.8% (active)
CCN(CC)S(=O)(=O)c1ccc(NC(=O)Nc2cccc(C(F)(F)F)c2)cc1	10.5% (inactive)
O=C(CN1CCN(Cc2ccccc2)CC1)N1N=CCC1c1ccccc1 (stereo not drawn)	21.7% (inactive)
Cc1nc2cc(NC(=O)c3ccc([N+](=O)[O-])s3)ccc2s1	31.8% (inactive)
CC(C)=CCc1c(O)cc2oc3c(CC=C(C)C)c(O)c(O)c(CC=C(C)C)c3c(=O)c2c1O	15.6% (inactive)
COc1ccccc1[C@@H]1C(c2cccc(C)c2)=NN(c2ccccc2)[C@H]1C(=O)N1CCOC1=O	-11.7% (inactive)
COc1c(F)c(F)c(C(=O)Nc2cccc(Cl)c2N2CCOCC2)c(F)c1F	46.2% (inactive)
Cc1ccc(NC(=O)c2cnc(N3CCN(c4ccccn4)CC3)c3ccccc23)c(Br)c1	99.8% (active)
CC(C)(C)C1CCC2(CC1)C(C#N)=C(SCC(=O)Nc1ccccc1)NC(=O)C2C#N (stereo not drawn)	79% (active)
CCOC(=O)C1(CCc2ccccc2)CCN(C(=O)CN2C(=O)CSC2=O)CC1	-1.6% (inactive)
S=C(Nc1ccc(Oc2ccccc2)cc1)N1CCN(c2ccccn2)CC1	21% (inactive)
Cc1ccc(-n2nc3c(=O)n(C(C)C(=O)NCCc4cccs4)nc(C)c3c2C)cc1 (stereo not drawn)	60.4% (active)
Cc1ccc(/C=C2\SC(=S)N(C(Cc3ccccc3)C(=O)O)C2=O)cc1 (stereo not drawn)	25.1% (inactive)
Cc1ccc(C(=O)NC(C#N)=C(Cl)Cl)cc1	94.7% (active)
O=[N+]([O-])c1cc(Cl)cc(/C=N\Nc2ccccn2)c1O	48.8% (inactive)
Cc1ccc(NC(=O)CSc2ncnc3ccccc23)cc1S(=O)(=O)N1CCCCC1	57.7% (active)
Cc1ccc(C(=O)Nc2sc3c(c2C(=O)O)CCCC3)o1	-42.9% (inactive)
